Laboratory results reported in PubChem BioAssay (EPA / NIEHS).
Results filed as inconclusive are left out. Activity calls are given as the source filed them. How the source made its calls, unless noted: active means hit-call score of the fitted dose curve at least 0.9, where 1 is the maximum; inconclusive means response in the unintended direction; inactive means score below 0.9.

Tested on: not listed separately
Assay: CCTE_Harrill_HTTr_Apoptosis_MCF7: CCTE's 6-hour Apoptosis Assessment for the High-Throughput Transcriptomics (HTTr) Platform, in MCF-7 cells cultured in DMEM + 10% fetal bovine serum, Harrill Lab (AID 2284011; active means hit-call score of the fitted dose curve at least 0.9, where 1 is the maximum; inactive means score below 0.9)
Settings: not given
Method in brief: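 MCF-7 cells in DMEM + 10% FBS exposed 6 h to chemicals over an eight-point dilution series. Caspase-3/7 activation imaged by high-content CellEvent Green staining; fitted bidirectionally versus DMSO.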

SMILES | outcome
CNC(=C[N+](=O)[O-])NCCSCc1csc(CN(C)C)n1 | inactive
O=C(O)/C=C/C(=O)O | inactive
CCC(C)=NO | inactive
Cc1cc2nc3c(=O)[nH]c(=O)nc-3n(C[C@H](O)[C@H](O)[C@H](O)CO)c2cc1C | inactive
O=C(OCc1ccccc1)c1ccccc1 | inactive
Oc1cccc2ccccc12 | inactive
CC[N+](CC)(CC(=O)Nc1c(C)cccc1C)Cc1ccccc1 (tested in a mixture with another compound) | inactive

Tested on: not listed separately
Assay: CCTE_Harrill_HTTr_CellCount_MCF7: CCTE's Cell Proliferation Assessment for the High-Throughput Transcriptomics (HTTr) Platform, Harrill Lab (AID 2284012);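 further: cells exposed to compound for six hours; intended direction is loss of nuclei count meaning fewer cells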
Settings: not given
Method in brief: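 Cell count from high-content imaging of Hoechst-labeled nuclei serves as viability/growth readout. Chemicals were applied to MCF-7 cells in eight concentrations for six hours, with fitting in both directions relative to DMSO.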

SMILES | outcome
CNC(=C[N+](=O)[O-])NCCSCc1csc(CN(C)C)n1 | inactive
O=C(O)/C=C/C(=O)O | inactive
CCc1cc(C(N)=S)ccn1 | inactive
CCC(C)=NO | inactive
c1ccc(CNc2ncnc3nc[nH]c23)cc1 | inactive
Oc1cccc2ccccc12 | inactive
CCCCCC[C@@H](O)C/C=C\CCCCCCCC(=O)O | inactive
CC[N+](CC)(CC(=O)Nc1c(C)cccc1C)Cc1ccccc1 (tested in a mixture with another compound) | inactive

Tested on: not listed separately
Assay: CCTE_Deisenroth_AIME_384WELL_CTox_Active: Cytotoxicity Assessment (CTOX) in CCTE's 384-well Estrogen Receptor Transactivation Assay with AIME metabolic competence (metabolism positive), Deisenroth Lab (AID 2284037);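 further: chemicals first conditioned 2 h by alginate-bound induced rat liver S9 before cells; activity means signal loss indicating cell death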
Settings: not given
Method in brief: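 Chemicals pre-incubated 2 hours with alginate-immobilised phenobarbital/beta-naphthoflavone-induced male Sprague Dawley rat liver S9, then conditioned medium applied 24 hour to VM7Luc4E2 cells. Viability by fluorogenic protease substrate; 10-point series 0.002 - 200 uM.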

SMILES | outcome
CCC(C)=NO | inactive
Oc1cccc2ccccc12 | inactive
CC[N+](CC)(CC(=O)Nc1c(C)cccc1C)Cc1ccccc1 (tested in a mixture with another compound) | inactive

Tested on: not listed separately
Assay: CCTE_Deisenroth_AIME_384WELL_CTox_Inactive: Cytotoxicity Assessment (CTOX) in CCTE's 384-well Estrogen Receptor Transactivation Assay without AIME metabolic competence (metabolism negative), Deisenroth Lab (AID 2284039);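 further: cell viability via live-cell protease substrate cleaved to fluorescent probe; cells exposed 24 h to medium preincubated 2 h with alginate-water beads without S9; loss of fluorescence signal means loss of viability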
Settings: not given
Method in brief: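 Fluorescent protease-substrate viability readout after 24 h exposure of VM7Luc4E2 cells to conditioned medium. Chemicals (0.002–200 uM) first sat 2 h over alginate-water beads, no S9. Data fitted bidirectionally, loss of signal meaning viability loss.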

SMILES | outcome
CCCCCCC1CCC(=O)O1 (stereo unspecified) | inactive
CCC(C)=NO | inactive
COC(=O)[C@]1(C)CCC[C@@]2(C)[C@H]1CC=C1C=C(C(C)C)CC[C@@H]12 | inactive
Oc1cccc2ccccc12 | inactive
CC[N+](CC)(CC(=O)Nc1c(C)cccc1C)Cc1ccccc1 (tested in a mixture with another compound) | inactive

Read-out: not listed separately
Assay: BSK_BT_PBMCCytotoxicity: PBMC Cytotoxicity Assessment in the BioMAP Diversity Plus: BT Assay (AID 2284225; active means hit-call score of the fitted dose curve at least 0.9, where 1 is the maximum; inactive means score below 0.9;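 further: PBMC viability measured by Alamar Blue dye reduction fluorescence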)
Settings: primary human B cells with PBMC
Method in brief: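 Viability by Alamar Blue reduction (6 h, ex/em 546/580 nm) after 90 h culture of SEB/TSST-1-activated PBMC (20 ng/mL each) given compound 1 h before activation. DMSO served as baseline for curve fitting.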

SMILES | outcome | AC50
CCCCCCC(O)CCCCCCCCCCC(=O)OC (stereo unspecified) | inactive | –
Cc1cc(-n2nc3ccc(Cl)cc3n2)c(O)c(C(C)(C)C)c1 | inactive | –
Oc1cccc2ccccc12 | inactive | –
CN(C)c1ccc(C(c2ccccc2)c2ccc(N(C)C)cc2)cc1 | – | 33.7 µM (active)

Read-out: Secreted IgG (sIgG), gene 3500
Assay: BSK_BT_sIgG: BioMAP Diversity Plus: BT Assay for Secreted IgG (sIgG) Biomarker Activity (AID 2284226; active means hit-call score of the fitted dose curve at least 0.9, where 1 is the maximum; inactive means score below 0.9)
Settings: primary human B cells with PBMC
Method in brief: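 ELISA quantitation of secreted IgG from human B cells co-cultured with PBMC, sampled 24 h post-dosing. Values fitted relative to DMSO vehicle as baseline, positive fitting direction.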

SMILES | outcome | AC50
CCCCCCC(O)CCCCCCCCCCC(=O)OC (stereo unspecified) | inactive | –
Cc1cc(-n2nc3ccc(Cl)cc3n2)c(O)c(C(C)(C)C)c1 | inactive | –
Oc1cccc2ccccc12 | inactive | –
CN(C)c1ccc(C(c2ccccc2)c2ccc(N(C)C)cc2)cc1 | – | 11.8 µM (active)
